CYP2C9 inhib – blockers of cytochrome P450 2C9 activity – biochemical, luminescence, ADME assay, primary screen. P11712. CYP2C9 Supersomes, luciferin-H conversion. inhibition, % at 5 µM. 96,000 compounds, 20% hits. AID 777, 2007;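 active = blocking of liver enzyme CYP2C9 beyond about 50% at 5 µM, limit read from the data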
Target sequence (P11712 whole entry, looked up): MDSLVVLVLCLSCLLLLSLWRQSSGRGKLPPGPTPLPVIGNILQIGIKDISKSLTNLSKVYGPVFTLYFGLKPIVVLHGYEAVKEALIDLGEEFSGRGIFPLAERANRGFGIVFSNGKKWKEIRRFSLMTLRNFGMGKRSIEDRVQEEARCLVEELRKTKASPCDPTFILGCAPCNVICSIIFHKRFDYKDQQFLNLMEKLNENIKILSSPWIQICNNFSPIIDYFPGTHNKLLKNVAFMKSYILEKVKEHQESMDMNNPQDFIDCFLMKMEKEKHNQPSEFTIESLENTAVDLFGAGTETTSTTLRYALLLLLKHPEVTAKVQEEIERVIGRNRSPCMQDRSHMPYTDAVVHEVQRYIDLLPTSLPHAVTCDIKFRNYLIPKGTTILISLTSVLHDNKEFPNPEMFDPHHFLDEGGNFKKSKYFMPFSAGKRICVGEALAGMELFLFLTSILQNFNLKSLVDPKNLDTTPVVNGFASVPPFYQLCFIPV
EphB4 antag – EphB4-ephrin-B2 interaction antagonists, primary screen, biochemical, TNYL-RAW peptide probe, fluorescence polarization; AID 720, 2007; inhibition, % at 7 µM; 97,000 compounds, 0.15% hits; EphB4 LBD / TNYL-RAW-Alexa532 peptide;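 active = inhibition above the screen-wide mean inhibition plus 3 SD, cut at about 15% in these data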;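 note: 0% = DMSO wells and 100% = excess unlabeled TNYL-RAW peptide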
CYP2C9 activ – human CYP2C9 activators, primary screen, biochemical, luminescence; recombinant CYP2C9, luciferin-H conversion; stronger effect = higher value; factor 1 = untreated enzyme, 0 = blocked; activation factor at 5 µM; 96,000 compounds, 1.4% hits; AID 1024, 2008;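 active = activation factor of 2 or more for CYP2C9 at a 5 µM dose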;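 note: 0 = sulfaphenazole-blocked wells and 1 = vehicle-only wells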
CYP2C19 inhib – blockers of cytochrome P450 2C19 activity – biochemical, luminescence, ADME assay, primary screen | CYP2C19 Supersomes, luciferin-H EGE luminescence, 30 min | 96,000 compounds, 21% hits | inhibition, % at 5 µM | P33261 | AID 778, 2007;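 active = CYP2C19 inhibition above a set limit at 5 µM in the primary screen, cut at about 50% in these data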;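 note: plate controls were negative control wells for no effect and 2.5 mM tranylcypromine positive control for full effect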
CYP2C19 activ – human CYP2C19 activators, primary screen, biochemical, luminescence | AID 1025, 2008 | recombinant CYP2C19, luciferin-H EGE luminescence; stronger effect = higher value; 0 = fully inhibited enzyme, 1 = untreated enzyme | activation factor at 5 µM | 96,000 tested, under 10 active | Cytochrome P450 2C19 (Homo sapiens), P33261;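 active = activation factor of at least 2 at 5 µM in the primary screen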;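 note: 0 = wells with 2.5 mM tranylcypromine and 1 = vehicle-only wells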
An asterisk follows results filed as active; · = no result given. An excerpt weighted towards active compounds, which were near 27% of everything screened.

SMILES	CYP2C9 inhib	EphB4 antag	CYP2C9 activ	CYP2C19 inhib	CYP2C19 activ
CC1(C)Cc2c(sc3ncn4nc(-c5ccco5)nc4c23)CO1	·	3	·	·	·
CSc1ccccc1NC(=O)c1ccncc1	0	-1	1	66*	0.3
CN(c1ncc(C(F)(F)F)cc1Cl)n1cc(C(N)=O)c2ccccc2c1=O	83*	-2	0.2	57*	0.4
COC(=O)CN(c1ccc(OC)cc1)S(=O)(=O)c1c(C)noc1C	10	-7	0.9	46	0.5
Cc1occc1-c1nnc(SCC(=O)c2cc3ccccc3oc2=O)o1	90*	-4	0.1	19	0.8
Cc1ccccc1NS(=O)(=O)c1cccc(-c2nnc(-c3ccccc3)o2)c1	37	4	0.6	12	0.9
CC(C)Oc1ccc(NC(=O)Oc2ccccc2)cc1	17	2	0.8	23	0.8
CCOC(=O)NC(Nc1ncccn1)(C(F)(F)F)C(F)(F)F	-1	0	1	-4	1
Cc1ccc(CC(=O)N2CCN(c3ccccn3)CC2)cc1	87*	-2	0.1	98*	0
Cc1ccc(C(=O)N/N=C\c2ccc[nH]2)cn1	4	-2	1	-17	1.2
c1ccc(CC2CCN(C(c3cccs3)c3nnnn3C3CCCC3)CC2)cc1 (stereo not given)	88*	-1	0.1	68*	0.3
O=C(Oc1ccccc1)c1ccc(COC(=O)c2cnccn2)cc1	56*	2	0.4	45	0.6
Cc1cc(C(=O)OCC(=O)Nc2ccc(S(=O)(=O)N3CCOCC3)cc2)c(C)o1	73*	-1	0.3	29	0.7
c1ccc(-n2ncc3c(NCCN4CCOCC4)ncnc32)cc1	52*	-4	0.5	29	0.7
Cc1ncsc1C(=O)Nc1nc2c(s1)CCCC2	19	3	0.8	66*	0.3
CS(=O)(=O)c1nc(-c2ccccc2)cc(-c2ccccc2)c1C#N	22	-5	0.8	7	0.9
Cc1cccc(C)c1OCC(=O)Nc1cccc(-c2nnc(-c3ccccc3)o2)c1	90*	-4	0.1	55*	0.5
O=C(Nc1cc(=O)c2ccccc2o1)N1CCCCC1	5	·	1	1	1
Cc1ccc(S(=O)(=O)NNC(=O)C2Cc3c(ccc4ccccc34)O2)cc1 (stereo not given)	56*	-1	0.4	20	0.8
NC(=O)C1CCN(C(=O)C23CC4CC(CC(C4)C2)C3)CC1	-2	-11	1	-8	1.1
Cc1ccc(OCCCC(=O)N2CCOCC2)cc1	-8	5	1.1	75*	0.2
c1coc(-c2nc(-c3ccncc3)no2)c1	35	3	0.7	87*	0.1
Cc1cc(C(=O)NCc2cccs2)n(-c2ccccc2)n1	59*	-4	0.4	48	0.5
Cc1ccc(CCNC(=O)CCNS(=O)(=O)c2ccc3c(c2)oc(=O)n3C)cc1	0	·	1	58*	0.4
CC(C)Cn1nc(NC(=O)C(C)(C)C)c2cc3ccccc3nc21	52*	2	0.5	36	0.6
SMILES	CYP2C9 inhib	EphB4 antag	CYP2C9 activ	CYP2C19 inhib	CYP2C19 activ
CC(C)c1noc2ncc(C(=O)c3cc(Cl)cc(Cl)c3O)cc12	100*	8	0	81*	0.2
COC(=O)C1=C(C)N(C)C(=O)NC1c1ccc(C)cc1 (stereo not given)	29	9	0.7	54*	0.5
c1cncc(-c2nc(-c3cccs3)cs2)c1	27	-7	0.7	70*	0.3
CC(Oc1ccc(F)cc1)C(=O)Nc1sc2c(c1C(=O)NCc1cccnc1)CCCC2 (stereo not given)	94*	4	0.1	78*	0.2
COC(=O)CSc1snnc1-c1ccc(F)cc1	5	0	0.9	66*	0.3
CSc1ccc(C#N)cc1NC(=O)c1ccc(Cl)cc1Cl	-18	6	1.2	-1	1
Cc1cc(C)c(C#N)c(SCC(=O)CC(=O)OC(C)C)n1	53*	·	0.5	91*	0.1
CC(=O)N(Cc1c(C)nn(-c2ccccc2)c1Cl)c1ccc(Cl)cc1	49	-5	0.5	90*	0.1
COc1ccc(-c2ccc(SCC(=O)N3CCCC3)nn2)cc1OC	-6	-3	1.1	-6	1.1
Cc1nc(N2CCN(C(=O)c3ccco3)CC2)c2c3c(sc2n1)CCCC3	·	5	·	·	·
CCOC(=O)c1sc(NC(=O)/C=C/c2cnn(C)c2C)c(C(=O)OCC)c1C	25	-6	0.8	6	0.9
Clc1cccc(NCc2nnc(SCc3ccccc3)o2)c1	83*	-4	0.2	82*	0.2
O=C(Cn1nnc(-c2ccccc2F)n1)NCCc1ccccc1	33	6	0.7	70*	0.3
CCc1ccc(NS(=O)(=O)c2cccs2)cc1	67*	0	0.3	56*	0.4
CC1CCN(C(=O)CCCOc2ccc(Cl)cc2)CC1	·	-2	·	·	·
O=C(Nc1ccc2nc(-c3cccnc3)[nH]c2c1)c1ccco1	17	·	0.8	10	0.9
COC(=O)c1ccccc1NC(=O)CNC(=O)c1ccco1	31	8	0.7	33	0.7
OCCNc1ncnc2ccc(Br)cc12	-6	6	1.1	-14	1.1
COc1ccccc1C(CCN(Cc1cccs1)C(C)=O)c1ccco1 (stereo not given)	90*	3	0.1	92*	0.1
O=C(NCCCCc1ccccc1)C1CC(c2ccccc2[N+](=O)[O-])=NO1 (stereo not given)	37	-4	0.6	51*	0.5
O=C(NCc1cccnc1)c1cccc(F)c1	-5	-10	1.1	44	0.6
O=C(COC(=O)c1ccc2ccccc2n1)Nc1ncc(C(F)(F)F)cc1Cl	51*	-4	0.5	58*	0.4
COCCN(CCOC)Cc1c(C)[nH]c2ccccc2c1=O	35	-5	0.7	65*	0.4
O=C(CN1C(=O)C(=O)c2ccccc21)NC1CCCCC1	·	-4	·	·	·
COc1ccc(S(=O)(=O)Cc2ccc(C(=O)N3CCCC3)o2)cc1	5	1	0.9	7	0.9
CCN(CC)c1ccc(CN(C(=O)c2ccco2)C2CCS(=O)(=O)C2)cc1 (stereo not given)	58*	0	0.4	57*	0.4
COc1ccc(OC)c(NC(=O)CSc2nnc(-c3ccco3)n2-c2ccc(C(=O)O)cc2)c1	-2	-17	1	3	1
Cc1ccc(OCC(=O)NN=C2c3ccccc3-c3ccccc32)cc1	-7	-9	1.1	4	1

Screening results: PubChem BioAssay, several laboratories
